PubChem BioAssay AID1159580 (chemical genetic matrix, 2015)
Out of some 5,500 compounds screened, about 2,000 (36%) were called active. About 18% were inconclusive and are not listed. This is one part of the list. Unmarked numbers belong to inactive results. No stated cut-off is given here; in the data, active means normalized growth mostly below about 0.91 (no sharp cut-off); inconclusive means no clear call, values can overlap the other calls; inactive means mostly above about 0.92.

Assay: chemical genetic growth profiling, strain panel (AID 1159580);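 further: tested at 20 µM; growth read once vehicle control cultures reached saturation at 30 °C; 1 = growth at the plate median or of vehicle wells; lower values mean less growth of the strain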
Details: growth OD

Compound: CC(CCC(=O)O)[C@H]1CCC2C3CC[C@@H]4CCCC[C@]4(C)C3CC[C@@]21C (some centres undefined)
- normalized growth (S. cerevisiae deletion strains, locus YJR043C, strain POL32, hits give low values): 1.02
- normalized growth (S. cerevisiae deletion strains, locus YJR066W, strain TOR1, hits give low values): 1.06
- normalized growth (S. cerevisiae deletion strains, locus YJR075W, strain HOC1, hits give low values): 0.999
- normalized growth (S. cerevisiae deletion strains, locus YKL009W, strain mrt4, hits give low values): 0.95
- normalized growth (S. cerevisiae deletion strains, locus YKL068W, hits give low values): 0.989
- normalized growth (S. cerevisiae deletion strains, locus YKL085W, strain MDH1 (second series), hits give low values): 0.986
- normalized growth (S. cerevisiae deletion strains, locus YKL085W, strain MDH1, hits give low values): 0.986
- normalized growth (S. cerevisiae deletion strains, locus YKL160W, strain elf1, hits give low values): 1.02
- normalized growth (S. cerevisiae deletion strains, locus YKL190W, strain CNB1, hits give low values): 0.998
- normalized growth (S. cerevisiae deletion strains, locus YKR001C, strain vps1, hits give low values): 0.998
- normalized growth (S. cerevisiae deletion strains, locus YKR026C, strain gcn3, hits give low values): 1.01
- normalized growth (S. cerevisiae deletion strains, locus YKR091W, strain srl3, hits give low values): 1
- normalized growth (S. cerevisiae deletion strains, locus YLL001W, strain dnm1, hits give low values): 1.01
- normalized growth (S. cerevisiae deletion strains, locus YLL026W, hits give low values): 0.988
- normalized growth (S. cerevisiae deletion strains, locus YLL041C, strain sdh2, hits give low values): 1
- normalized growth (S. cerevisiae deletion strains, locus YLR027C, strain aat2, hits give low values): 0.995
- normalized growth (S. cerevisiae deletion strains, locus YLR039C, strain RIC1, hits give low values): 1.05
- normalized growth (S. cerevisiae deletion strains, locus YLR058C, strain SHM2, hits give low values): 0.999
- normalized growth (S. cerevisiae deletion strains, locus YLR102C, strain apc9, hits give low values): 0.984
- normalized growth (S. cerevisiae deletion strains, locus YLR113W, strain HOG1, hits give low values): 0.977
- normalized growth (S. cerevisiae deletion strains, locus YLR221C, strain rsa3, hits give low values): 1.02
- normalized growth (S. cerevisiae deletion strains, locus YLR258W, strain gsy2, hits give low values): 1
- normalized growth (S. cerevisiae deletion strains, locus YLR262C, strain YPT6 (second series), hits give low values): 1.05
- normalized growth (S. cerevisiae deletion strains, locus YLR262C, strain YPT6, hits give low values): 1.1
- normalized growth (S. cerevisiae deletion strains, locus YLR268W, strain sec22, hits give low values): 0.979
- normalized growth (S. cerevisiae deletion strains, locus YLR320W, strain mms22, hits give low values): 1.05
- normalized growth (S. cerevisiae deletion strains, locus YLR330W, strain CHS5, hits give low values): 0.999
- normalized growth (S. cerevisiae deletion strains, locus YLR342W, strain FKS1 (second series), hits give low values): 0.956
- normalized growth (S. cerevisiae deletion strains, locus YLR342W, strain FKS1, hits give low values): 1.04
- normalized growth (S. cerevisiae deletion strains, locus YLR357W, strain rsc2, hits give low values): 0.997
- normalized growth (S. cerevisiae deletion strains, locus YLR370C, strain arc18, hits give low values): 1.01
- normalized growth (S. cerevisiae deletion strains, locus YLR371W, strain rom2, hits give low values): 0.986
- normalized growth (S. cerevisiae deletion strains, locus YLR384C, strain iki3, hits give low values): 1
- normalized growth (S. cerevisiae deletion strains, locus YLR418C, strain cdc73, hits give low values): 0.975
- normalized growth (S. cerevisiae deletion strains, locus YML016C, strain PPZ1, hits give low values): 1
- normalized growth (S. cerevisiae deletion strains, locus YML032C, strain rad52, hits give low values): 0.992
- normalized growth (S. cerevisiae deletion strains, locus YML120C, strain ndi1, hits give low values): 1.01
- normalized growth (S. cerevisiae deletion strains, locus YML124C, strain tub3, hits give low values): 0.988
- normalized growth (S. cerevisiae deletion strains, locus YMR058W, strain fet3, hits give low values): 1.01
- normalized growth (S. cerevisiae deletion strains, locus YMR078C, strain ctf18, hits give low values): 1
- normalized growth (S. cerevisiae deletion strains, locus YMR125W, strain sto1, hits give low values): 1.02
- normalized growth (S. cerevisiae deletion strains, locus YMR129W, hits give low values): 1
- normalized growth (S. cerevisiae deletion strains, locus YMR205C, strain PFK2, hits give low values): 1.03
- normalized growth (S. cerevisiae deletion strains, locus YMR223W, strain ubp8, hits give low values): 0.994
- normalized growth (S. cerevisiae deletion strains, locus YMR231W, strain pep5, hits give low values): 0.998
- normalized growth (S. cerevisiae deletion strains, locus YMR307W, strain GAS1, hits give low values): 0.985
- normalized growth (S. cerevisiae deletion strains, locus YNL067W, strain RPL9B, hits give low values): 1.02
- normalized growth (S. cerevisiae deletion strains, locus YNL071W, strain lat1, hits give low values): 1.01
- normalized growth (S. cerevisiae deletion strains, locus YNL183C, strain NPR1, hits give low values): 1.11 [resistant] (active)
- normalized growth (S. cerevisiae deletion strains, locus YNL209W, strain ssb2, hits give low values): 1.02
- normalized growth (S. cerevisiae deletion strains, locus YNL233W, strain BNI4, hits give low values): 1.01
- normalized growth (S. cerevisiae deletion strains, locus YNL248C, strain rpa49, hits give low values): 1.01
- normalized growth (S. cerevisiae deletion strains, locus YNL250W, strain rad50, hits give low values): 0.982
- normalized growth (S. cerevisiae deletion strains, locus YNL271C, strain bni1, hits give low values): 0.986
- normalized growth (S. cerevisiae deletion strains, locus YNL298W, strain CLA4, hits give low values): 0.981
- normalized growth (S. cerevisiae deletion strains, locus YNL307C, strain MCK1, hits give low values): 0.987
- normalized growth (S. cerevisiae deletion strains, locus YNL322C, strain KRE1 (second series), hits give low values): 1.01
- normalized growth (S. cerevisiae deletion strains, locus YNL322C, strain KRE1, hits give low values): 0.997
- normalized growth (S. cerevisiae deletion strains, locus YNR049C, strain mso1, hits give low values): 0.998
- normalized growth (S. cerevisiae deletion strains, locus YNR052C, strain pop2, hits give low values): 0.985
- normalized growth (S. cerevisiae deletion strains, locus YOL012C, strain htz1): 1.54
- normalized growth (S. cerevisiae deletion strains, locus YOL147C, strain pex11, hits give low values): 0.993
- normalized growth (S. cerevisiae deletion strains, locus YOR001W, strain rrp6, hits give low values): 1.02
- normalized growth (S. cerevisiae deletion strains, locus YOR061W, strain CKA2, hits give low values): 0.99
- normalized growth (S. cerevisiae deletion strains, locus YOR069W, strain VPS5, hits give low values): 0.993
- normalized growth (S. cerevisiae deletion strains, locus YOR070C, strain gyp1, hits give low values): 0.994
- normalized growth (S. cerevisiae deletion strains, locus YOR080W, strain dia2, hits give low values): 0.998
- normalized growth (S. cerevisiae deletion strains, locus YOR083W, strain WHI5, hits give low values): 1.02
- normalized growth (S. cerevisiae deletion strains, locus YOR106W, strain vam3, hits give low values): 1.02
- normalized growth (S. cerevisiae deletion strains, locus YOR136W, strain idh2, hits give low values): 0.986
- normalized growth (S. cerevisiae deletion strains, locus YOR144C, strain elg1, hits give low values): 0.992
- normalized growth (S. cerevisiae deletion strains, locus YOR184W, strain ser1, hits give low values): 0.992
- normalized growth (S. cerevisiae deletion strains, locus YOR231W, strain MKK1, hits give low values): 0.969
- normalized growth (S. cerevisiae deletion strains, locus YOR265W, strain rbl2, hits give low values): 1
- normalized growth (S. cerevisiae deletion strains, locus YOR270C, strain vph1, hits give low values): 1.01
- normalized growth (S. cerevisiae deletion strains, locus YOR290C, strain snf2, hits give low values): 1.01
- normalized growth (S. cerevisiae deletion strains, locus YOR316C, strain cot1, hits give low values): 0.985
- normalized growth (S. cerevisiae deletion strains, locus YPL051W, strain arl3, hits give low values): 1.01
- normalized growth (S. cerevisiae deletion strains, locus YPL055C, strain LGE1, hits give low values): 0.991
- normalized growth (S. cerevisiae deletion strains, locus YPL078C, strain atp4, hits give low values): 1.01
- normalized growth (S. cerevisiae deletion strains, locus YPL106C, strain sse1, hits give low values): 1.03
- normalized growth (S. cerevisiae deletion strains, locus YPL240C, strain hsp82, hits give low values): 0.998
- normalized growth (S. cerevisiae deletion strains, locus YPL256C, strain CLN2, hits give low values): 0.94
- normalized growth (S. cerevisiae deletion strains, locus YPR119W, strain clb2, hits give low values): 0.993
- normalized growth (S. cerevisiae deletion strains, locus YPR141C, strain kar3, hits give low values): 0.986
- normalized growth (S. cerevisiae deletion strains, locus YPR163C, strain tif3, hits give low values): 1.01
- normalized growth (S. cerevisiae deletion strains, locus YPR167C, strain met16, hits give low values): 0.971
- normalized growth (S. cerevisiae deletion strains, strain wtn01, hits give low values): 0.965
- normalized growth (S. cerevisiae strains, strain wild type, hits give low values): 0.995
